Measured values from a collection of fitness landscapes (doi:10.1126/science.1257360).
Whole data set: some 140,000 sequences, median “enrichment ratio after two sorts for PhoP signalling” near 0, cut for the highest 2% near 11. What follows is part of a selection rich in the highest values, with near analogues and random picks from the rest.

B1: PhoQ; a variant is named by its letters at X, in order, P23837 (parent)
chain: MKKLLRLFFPLSLRVRFLLATAAVVLVLSLAYGMVALIGYSVSFDKTTFRLLRGESNLFYTLAKWENNKLHVELPENIDKQSPTMTLIYDENGQLLWAQRDVPWLMKMIQPDWLKSNGFHEIEADVNDTSLLLSGDHSIQQQLQEVREDDDDAEMTHSVAVNVYPATSRMPKLTIVVVDTIPVELKSSYMVWSWFIYVLSANLLLVIPLLWVAAWWSLRPIEALAKEVRELEEHNRELLNPATTRELTSLVRNLNRLLKSERERYDKYRTTLTDLTHSLKTPLXXLQXXLRSLRSEKMSVSDAEPVMLEQISRISQQIGYYLHRASMRGGTLLSRELHPVAPLLDNLTSALNKVYQRKGVNISLDISPEISFVGEQNDFVEVMGNVLDNACKYCLEFVEISARQTDEHLYIVVEDDGPGIPLSKREVIFDRGQRVDTLRPGQGVGLAVAREITEQYEGKIVAGESMLGGARMEVIFGRQHSAPKDE

Variants of: B1
Experiment: enrichment ratio after two sorts for PhoP signalling (ratio (wild type AVST 3.29)); higher = more functional
Settings: with PhoP (E. coli)

Variant	enrichment ratio
RNTT	≤ 0.25
NFHF	≤ 0.25
RATT	≤ 0.25
RPPR	≤ 0.25
QKLG	≤ 0.25
PTLR	≤ 0.25
NSHF	≤ 0.25
VEMV	27.4
MEMG	12.8
VEKK	≤ 0.25
VEMG	6.39
MEVG	4.29
MKMG	≤ 0.25
LQGT	≤ 0.25
RYHM	≤ 0.25
FHIH	≤ 0.25
PDKA	≤ 0.25
SVHW	≤ 0.25
SIGW	11.7
SVGW	14.4
SRGW	2.5
SQGW	≤ 0.25
SCGW	20.5
SVGD	≤ 0.25
KYGW	≤ 0.25

Variant	enrichment ratio
SYGW	≤ 0.25
TMAH	1.31
NNEC	≤ 0.25
VWTE	≤ 0.25
RHES	≤ 0.25
IKSM	≤ 0.25
WYNQ	≤ 0.25
MFWL	≤ 0.25
TAGE	≤ 0.25
IAEM	≤ 0.25
YATM	≤ 0.25
TAAM	13.6
TANE	18.3
LQEM	≤ 0.25
KANE	≤ 0.25
TAEM	25.7
TARM	≤ 0.25
KAAM	≤ 0.25
TATM	27
TATI	5.19
LGLR	≤ 0.25
IPIH	≤ 0.25
IDYN	≤ 0.25
LPTD	≤ 0.25
HEFY	≤ 0.25

Variant	enrichment ratio
DTSM	≤ 0.25
TANK	≤ 0.25
TACK	11.6
NAGL	≤ 0.25
KANM	≤ 0.25
YANM	0.317
TAWM	9.41
TAPM	≤ 0.25
TANL	10
KAGL	≤ 0.25
TAGL	12.4
TANM	19.5
TANS	11.9
ERPF	≤ 0.25
TCLM	1.01
EGYT	≤ 0.25
LDPK	≤ 0.25
DMWR	≤ 0.25
EPFH	≤ 0.25
QHGK	≤ 0.25
DCLA	≤ 0.25
YSEC	≤ 0.25
TAGD	9.3
TAGM	13.2
TACM	12.4

Variant	enrichment ratio
TAWE	24.5
KAWE	≤ 0.25
KANA	≤ 0.25
NWCM	≤ 0.25
YANA	≤ 0.25
TANA	15.9
TAVM	2.01
NAWE	≤ 0.25
KACM	≤ 0.25
QGRI	≤ 0.25
SQSD	≤ 0.25
AVQG	≤ 0.25
ICYL	≤ 0.25
MLLM	7.62
DQQR	≤ 0.25
KFML	≤ 0.25
GDAW	≤ 0.25
HFFI	≤ 0.25
RKHF	≤ 0.25
WQPT	≤ 0.25
RISQ	≤ 0.25
NISQ	≤ 0.25
AKSQ	20.1
ADSQ	≤ 0.25
KQSQ	≤ 0.25

Variant	enrichment ratio
VLSQ	≤ 0.25
TTSQ	16.8
ALSQ	16.2
YTSQ	≤ 0.25
AHSQ	≤ 0.25
CISQ	55.8
ALSK	2.03
TLEP	≤ 0.25
DVCT	≤ 0.25
TMFF	≤ 0.25
AISQ	15.6
VHSQ	≤ 0.25
GTSQ	5.69
ATSK	4.37
WISQ	≤ 0.25
ATSQ	11.6
GRRA	≤ 0.25
KANK	≤ 0.25
LHPY	≤ 0.25
YEKR	≤ 0.25
IVLL	1.17
SRSV	≤ 0.25
SPTA	≤ 0.25
SGSV	12.1
TSSV	20

Variant	enrichment ratio
SDSV	5.55
KSSV	≤ 0.25
SQSV	11.9
KSTA	≤ 0.25
NSSV	≤ 0.25
SGWR	≤ 0.25
SGDW	≤ 0.25
TVTA	19.9
VCWY	≤ 0.25
PCPR	≤ 0.25
KLGA	≤ 0.25
AKGF	≤ 0.25
EKFN	≤ 0.25
AGVG	1.3
IANT	≤ 0.25
DDSV	≤ 0.25
NVSV	≤ 0.25
SLSV	7.73
SCSV	9.38
TLSV	16.7
KYSV	≤ 0.25
VLSV	≤ 0.25
LLSV	≤ 0.25
LASV	≤ 0.25
TQSV	20.7

Variant	enrichment ratio
SESV	16.9
SISV	11.6
EDTD	≤ 0.25
RDHH	≤ 0.25
GWHV	≤ 0.25
YFPW	≤ 0.25
LVPS	≤ 0.25
NTCA	≤ 0.25
HTEF	≤ 0.25
LAEC	≤ 0.25
IDHP	≤ 0.25
HCSV	≤ 0.25
TVSV	14.9
WPTA	14.3
TMSV	16.5
KMSV	≤ 0.25
TASV	17.9
NASV	≤ 0.25
WPTS	≤ 0.25
KASV	≤ 0.25
DMSV	≤ 0.25
WPTD	≤ 0.25
SPSV	≤ 0.25
VEEC	≤ 0.25
ITEG	0.328

Variant	enrichment ratio
RMAH	≤ 0.25
NGEP	≤ 0.25
ATVR	4.36
QILH	≤ 0.25
MNDG	≤ 0.25
GVPD	≤ 0.25
VQKT	≤ 0.25
RQKC	≤ 0.25
HSFA	≤ 0.25
ICYS	≤ 0.25
FLCS	≤ 0.25
TMVF	≤ 0.25
HKMC	≤ 0.25
GGMC	≤ 0.25
PTMC	≤ 0.25
HRMC	≤ 0.25
TKMC	77.6
ATMC	11.2
NSMC	≤ 0.25
TGMC	31.9
ASMC	12.1
RGMC	≤ 0.25
HFMC	≤ 0.25
HIMC	48.5
